This is an account of results in PMC11006913.

Numbering of substitutions follows the chain as printed.

Assay in all cases: PBM; 200 nM protein, PBS
Conditions in all cases: dsDNA, one strand shown

In assay [1] the target is T1, NKX2-6 (Homo sapiens, UniProt A6NCS4 118-204).
T1 sequence: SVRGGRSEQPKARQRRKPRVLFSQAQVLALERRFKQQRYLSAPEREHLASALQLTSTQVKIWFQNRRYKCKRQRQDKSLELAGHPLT

The target in assay [2] is T2, NKX2-6 (Homo sapiens, UniProt A6NCS4 118-204, F151L).
T2 sequence: T1 sequence with F34L

The target in assay [3] is T3, PAX4 (Homo sapiens, UniProt O43316 9-242, R200Q).
T3 sequence: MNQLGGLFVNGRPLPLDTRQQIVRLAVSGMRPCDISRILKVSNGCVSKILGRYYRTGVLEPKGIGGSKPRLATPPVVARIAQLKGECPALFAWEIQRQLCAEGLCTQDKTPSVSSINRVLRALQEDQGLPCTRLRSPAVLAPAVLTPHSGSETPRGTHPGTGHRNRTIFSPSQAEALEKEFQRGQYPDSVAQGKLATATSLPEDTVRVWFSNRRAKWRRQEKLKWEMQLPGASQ

Assay [4] deals with T4, PAX4 (Homo sapiens, UniProt O43316 9-242, F177Y).
T4 sequence: T3 sequence with F169Y, Q192R

The target in assay [5] is NKX3-2 (Homo sapiens, UniProt P78367 192-278, P234S).
Chain of NKX3-2 (Homo sapiens, UniProt P78367 192-278, P234S) (P78367 192-278 P234S): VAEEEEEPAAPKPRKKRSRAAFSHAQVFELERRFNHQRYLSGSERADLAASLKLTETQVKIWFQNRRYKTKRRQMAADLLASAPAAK
Assay [6] concerns the target NKX3-2 (Homo sapiens, UniProt P78367 192-278).
In assay [7] the target is PITX2 (Homo sapiens, UniProt Q99697 72-157).
In assay [8] the target is T5, PAX4 (Homo sapiens, UniProt O43316 9-242, R227W).
T5 sequence: T3 sequence with Q192R, R219W

Chain of NKX3-2 (Homo sapiens, UniProt P78367 192-278) (P78367 192-278): as the sequence (P78367 192-278 P234S) above, with S43P counted along it

Regarding AAACACTA, the binding signal in assay [1] is 11.5 upbm affinity estimate (log intensity, higher = more binding, comparable within an allelic series); in assay [2] it was 9.97 upbm affinity estimate (log intensity, higher = more binding, comparable within an allelic series).
With ACCGTTTG, the binding signal was 9.46 upbm affinity estimate (log intensity, higher = more binding, comparable within an allelic series) in assay [1] and 9.44 upbm affinity estimate (log intensity, higher = more binding, comparable within an allelic series) in assay [2].
GGCCCGTA: the binding signal in assay [1] is 9.15 upbm affinity estimate (log intensity, higher = more binding, comparable within an allelic series); in assay [2], 9.45 upbm affinity estimate (log intensity, higher = more binding, comparable within an allelic series).
Consider CAGATCCC, for which the binding signal in assay [1] was 9.68 upbm affinity estimate (log intensity, higher = more binding, comparable within an allelic series); in assay [2], 9.49 upbm affinity estimate (log intensity, higher = more binding, comparable within an allelic series).
Regarding ACGGACGA, the binding signal in assay [1] is 9.27 upbm affinity estimate (log intensity, higher = more binding, comparable within an allelic series); in assay [2], 9.49 upbm affinity estimate (log intensity, higher = more binding, comparable within an allelic series).
On to CGTCTGGC, for which the binding signal in assay [1] is 9.46 upbm affinity estimate (log intensity, higher = more binding, comparable within an allelic series); in assay [2] it was 9.41 upbm affinity estimate (log intensity, higher = more binding, comparable within an allelic series).
On to GGCACAGA, for which the binding signal in assay [1] was 9.3 upbm affinity estimate (log intensity, higher = more binding, comparable within an allelic series); in assay [2], 9.37 upbm affinity estimate (log intensity, higher = more binding, comparable within an allelic series).
Regarding CCGCGCAC, the binding signal in assay [1] was 9.44 upbm affinity estimate (log intensity, higher = more binding, comparable within an allelic series); in assay [2], 9.51 upbm affinity estimate (log intensity, higher = more binding, comparable within an allelic series).
As to CAGACGGG, the binding signal in assay [1] was 9.56 upbm affinity estimate (log intensity, higher = more binding, comparable within an allelic series); in assay [2], 9.37 upbm affinity estimate (log intensity, higher = more binding, comparable within an allelic series).
For the sequence CCGCGCGG, the binding signal in assay [1] was 9.66 upbm affinity estimate (log intensity, higher = more binding, comparable within an allelic series); in assay [2], 9.56 upbm affinity estimate (log intensity, higher = more binding, comparable within an allelic series).
For the sequence GGTGCGAC, the binding signal in assay [1] is 9.44 upbm affinity estimate (log intensity, higher = more binding, comparable within an allelic series); in assay [2], 9.43 upbm affinity estimate (log intensity, higher = more binding, comparable within an allelic series).
For the sequence AGTATGTA, the binding signal is 11.6 upbm affinity estimate (log intensity, higher = more binding, comparable within an allelic series) in assay [1] and 9.91 upbm affinity estimate (log intensity, higher = more binding, comparable within an allelic series) in assay [2].
On to TCAACTCA, for which the binding signal in assay [1] was 11.4 upbm affinity estimate (log intensity, higher = more binding, comparable within an allelic series); in assay [2], 9.78 upbm affinity estimate (log intensity, higher = more binding, comparable within an allelic series).
CCAAGGCA: the binding signal in assay [1] is 9.52 upbm affinity estimate (log intensity, higher = more binding, comparable within an allelic series); in assay [2], 9.42 upbm affinity estimate (log intensity, higher = more binding, comparable within an allelic series).
On to ACTTGACT, for which the binding signal in assay [1] was 12.4 upbm affinity estimate (log intensity, higher = more binding, comparable within an allelic series); in assay [2] it was 10.4 upbm affinity estimate (log intensity, higher = more binding, comparable within an allelic series).
As for CTTAAGGC, the binding signal in assay [1] is 11.5 upbm affinity estimate (log intensity, higher = more binding, comparable within an allelic series); in assay [2], 9.76 upbm affinity estimate (log intensity, higher = more binding, comparable within an allelic series).
Regarding ACTACTTA, the binding signal in assay [1] was 13.5 upbm affinity estimate (log intensity, higher = more binding, comparable within an allelic series); in assay [2], 10.5 upbm affinity estimate (log intensity, higher = more binding, comparable within an allelic series).
In the case of CACGGGTC, the binding signal in assay [1] is 9.25 upbm affinity estimate (log intensity, higher = more binding, comparable within an allelic series); in assay [2] it was 9.31 upbm affinity estimate (log intensity, higher = more binding, comparable within an allelic series).
For GGCGTTAC, the binding signal was 9.36 upbm affinity estimate (log intensity, higher = more binding, comparable within an allelic series) in assay [1] and 9.53 upbm affinity estimate (log intensity, higher = more binding, comparable within an allelic series) in assay [2].
Turning to AAGGGTCA, the binding signal in assay [1] was 11.8 upbm affinity estimate (log intensity, higher = more binding, comparable within an allelic series); in assay [2], 10 upbm affinity estimate (log intensity, higher = more binding, comparable within an allelic series).
As to GGAAAGTA, the binding signal in assay [1] was 11.2 upbm affinity estimate (log intensity, higher = more binding, comparable within an allelic series); in assay [2] it was 9.87 upbm affinity estimate (log intensity, higher = more binding, comparable within an allelic series).
Consider CCACAGCG, for which the binding signal in assay [1] was 8.94 upbm affinity estimate (log intensity, higher = more binding, comparable within an allelic series); in assay [2], 9.3 upbm affinity estimate (log intensity, higher = more binding, comparable within an allelic series).
As to CGGTGGCC, the binding signal in assay [1] was 9.03 upbm affinity estimate (log intensity, higher = more binding, comparable within an allelic series); in assay [2], 9.22 upbm affinity estimate (log intensity, higher = more binding, comparable within an allelic series).
AGGGACGA: the binding signal in assay [1] was 9.37 upbm affinity estimate (log intensity, higher = more binding, comparable within an allelic series); in assay [2] it was 9.28 upbm affinity estimate (log intensity, higher = more binding, comparable within an allelic series).
In the case of ATCACTCA, the binding signal in assay [1] is 12.1 upbm affinity estimate (log intensity, higher = more binding, comparable within an allelic series); in assay [2], 9.9 upbm affinity estimate (log intensity, higher = more binding, comparable within an allelic series).
On to AAATACTC, for which the binding signal in assay [1] is 11.4 upbm affinity estimate (log intensity, higher = more binding, comparable within an allelic series); in assay [2], 9.88 upbm affinity estimate (log intensity, higher = more binding, comparable within an allelic series).
On to GTAAATTA, for which the binding signal in assay [3] is 11.9 upbm affinity estimate (log intensity, higher = more binding, comparable within an allelic series); in assay [4] it was 11 upbm affinity estimate (log intensity, higher = more binding, comparable within an allelic series).
On to AAGTCATT, for which the binding signal is 11.3 upbm affinity estimate (log intensity, higher = more binding, comparable within an allelic series) in assay [1] and 9.8 upbm affinity estimate (log intensity, higher = more binding, comparable within an allelic series) in assay [2].
As for CCCGTTCG, the binding signal in assay [1] was 9.17 upbm affinity estimate (log intensity, higher = more binding, comparable within an allelic series); in assay [2], 9.43 upbm affinity estimate (log intensity, higher = more binding, comparable within an allelic series); in assay [5], 10.5 upbm affinity estimate (log intensity, higher = more binding, comparable within an allelic series); in assay [6] it was 10.5 upbm affinity estimate (log intensity, higher = more binding, comparable within an allelic series).
AGCCCTCA: the binding signal in assay [1] is 11.1 upbm affinity estimate (log intensity, higher = more binding, comparable within an allelic series); in assay [2], 9.52 upbm affinity estimate (log intensity, higher = more binding, comparable within an allelic series); in assay [5] it was 11.5 upbm affinity estimate (log intensity, higher = more binding, comparable within an allelic series); in assay [6], 11.6 upbm affinity estimate (log intensity, higher = more binding, comparable within an allelic series).
Regarding ATCCGCAG, the binding signal in assay [1] was 9.55 upbm affinity estimate (log intensity, higher = more binding, comparable within an allelic series); in assay [2], 9.47 upbm affinity estimate (log intensity, higher = more binding, comparable within an allelic series).
As to ACGCATCC, the binding signal is 9.51 upbm affinity estimate (log intensity, higher = more binding, comparable within an allelic series) in assay [1] and 9.35 upbm affinity estimate (log intensity, higher = more binding, comparable within an allelic series) in assay [2].
In the case of GCTATTGA, the binding signal in assay [1] is 11.7 upbm affinity estimate (log intensity, higher = more binding, comparable within an allelic series); in assay [2], 9.84 upbm affinity estimate (log intensity, higher = more binding, comparable within an allelic series).
For ACCCAGGC, the binding signal is 8.77 upbm affinity estimate (log intensity, higher = more binding, comparable within an allelic series) in assay [1] and 9.31 upbm affinity estimate (log intensity, higher = more binding, comparable within an allelic series) in assay [2].
For GGTATTAA, the binding signal in assay [7] is 12.3 upbm affinity estimate (log intensity, higher = more binding, comparable within an allelic series).
TAAGAAGA: the binding signal in assay [1] is 11.5 upbm affinity estimate (log intensity, higher = more binding, comparable within an allelic series); in assay [2], 9.88 upbm affinity estimate (log intensity, higher = more binding, comparable within an allelic series).
As for CATGTGGG, the binding signal in assay [1] was 9.41 upbm affinity estimate (log intensity, higher = more binding, comparable within an allelic series); in assay [2], 9.56 upbm affinity estimate (log intensity, higher = more binding, comparable within an allelic series).
Consider GAAGGTCA, for which the binding signal in assay [7] is 7.87 upbm affinity estimate (log intensity, higher = more binding, comparable within an allelic series).
With ACCTCTCA, the binding signal was 12 upbm affinity estimate (log intensity, higher = more binding, comparable within an allelic series) in assay [1] and 9.82 upbm affinity estimate (log intensity, higher = more binding, comparable within an allelic series) in assay [2].
For ACGGCACG, the binding signal in assay [1] is 9.26 upbm affinity estimate (log intensity, higher = more binding, comparable within an allelic series); in assay [2], 9.49 upbm affinity estimate (log intensity, higher = more binding, comparable within an allelic series).
On to GATACTTA, for which the binding signal in assay [1] is 13.3 upbm affinity estimate (log intensity, higher = more binding, comparable within an allelic series); in assay [2], 10.5 upbm affinity estimate (log intensity, higher = more binding, comparable within an allelic series).
With GTTAAGTA, the binding signal in assay [1] was 13.5 upbm affinity estimate (log intensity, higher = more binding, comparable within an allelic series); in assay [2], 10.8 upbm affinity estimate (log intensity, higher = more binding, comparable within an allelic series).
For CTCTCATC, the binding signal was 11.6 upbm affinity estimate (log intensity, higher = more binding, comparable within an allelic series) in assay [1]; 9.79 upbm affinity estimate (log intensity, higher = more binding, comparable within an allelic series) in assay [2]; 11.7 upbm affinity estimate (log intensity, higher = more binding, comparable within an allelic series) in assay [5]; 11.9 upbm affinity estimate (log intensity, higher = more binding, comparable within an allelic series) in assay [6].
For the sequence GCTAAGTA, the binding signal in assay [1] was 12.9 upbm affinity estimate (log intensity, higher = more binding, comparable within an allelic series); in assay [2], 10.4 upbm affinity estimate (log intensity, higher = more binding, comparable within an allelic series).
Regarding CAGCTCAG, the binding signal in assay [1] was 9.47 upbm affinity estimate (log intensity, higher = more binding, comparable within an allelic series); in assay [2], 9.39 upbm affinity estimate (log intensity, higher = more binding, comparable within an allelic series).
Take CAGGGTCG: the binding signal is 9.43 upbm affinity estimate (log intensity, higher = more binding, comparable within an allelic series) in assay [1] and 9.26 upbm affinity estimate (log intensity, higher = more binding, comparable within an allelic series) in assay [2].
On to ACCAGAGC, for which the binding signal is 9.39 upbm affinity estimate (log intensity, higher = more binding, comparable within an allelic series) in assay [1] and 9.5 upbm affinity estimate (log intensity, higher = more binding, comparable within an allelic series) in assay [2].
Consider AGTTGCTG, for which the binding signal in assay [1] is 9.45 upbm affinity estimate (log intensity, higher = more binding, comparable within an allelic series); in assay [2] it was 9.39 upbm affinity estimate (log intensity, higher = more binding, comparable within an allelic series); in assay [5], 10.7 upbm affinity estimate (log intensity, higher = more binding, comparable within an allelic series); in assay [6], 10.6 upbm affinity estimate (log intensity, higher = more binding, comparable within an allelic series).
Turning to GAAATTAA, the binding signal in assay [3] is 11.9 upbm affinity estimate (log intensity, higher = more binding, comparable within an allelic series); in assay [4], 10.9 upbm affinity estimate (log intensity, higher = more binding, comparable within an allelic series); in assay [8], 10.9 upbm affinity estimate (log intensity, higher = more binding, comparable within an allelic series).
CCTTAATC: the binding signal in assay [1] is 11.3 upbm affinity estimate (log intensity, higher = more binding, comparable within an allelic series); in assay [2] it was 9.82 upbm affinity estimate (log intensity, higher = more binding, comparable within an allelic series).
Consider CCGCGTTC, for which the binding signal is 9.4 upbm affinity estimate (log intensity, higher = more binding, comparable within an allelic series) in assay [1] and 9.39 upbm affinity estimate (log intensity, higher = more binding, comparable within an allelic series) in assay [2].
